# Out of some 5,700 compounds screened, about 85 (1%) were called active. No stated cut-off is given here; in the data, active means p53-positive nuclei above about 36% (passing the limit was not always enough); inactive means the rest. The list comes from a sample in which actives are over-represented; it also holds similar structures and randomly drawn compounds.
# Assays:
# [1] = p53 stabilisation in HPV-positive human cells, imaging, p53-positive nuclei imaging, 24 h, 48 h (AID 1508601); conditions: 24/48 h
# [2] = molecular target: Cellular tumor antigen p53 (Homo sapiens) (UniProt P04637); assay: as above; conditions: 24/48 h, stronger effect = higher value
# [3] = measured here: cell number at 24 h, concentration not given here
# [4] = measured here: cell number at 48 h, concentration not given here
# [5] = measured here: p53 positive nuclei at 24 h, concentration not given here
# [6] = measured here: cell number at 24 h, Library stock concentration: 80 uM
# [7] = measured here: cell number at 24 h, Library stock concentration: 400 uM
# [8] = measured here: cell number at 24 h, Library stock concentration: 2 mM
# [9] = measured here: cell number at 24 h, Library stock concentration: 10 mM
# [10] = measured here: cell number at 48 h, Library stock concentration: 80 uM
# [11] = measured here: cell number at 48 h, Library stock concentration: 400 uM
# [12] = measured here: cell number at 48 h, Library stock concentration: 2 mM
# [13] = measured here: cell number at 48 h, Library stock concentration: 10 mM
# [14] = Library stock concentration: 80 uM
# [15] = Library stock concentration: 400 uM
# [16] = Library stock concentration: 2 mM
# [17] = Library stock concentration: 10 mM
# [18] = measured here: p53 positive nuclei at 24 h, Library stock concentration: 80 uM
# [19] = measured here: p53 positive nuclei at 24 h, Library stock concentration: 400 uM
# [20] = measured here: p53 positive nuclei at 24 h, Library stock concentration: 2 mM
# [21] = measured here: p53 positive nuclei at 24 h, Library stock concentration: 10 mM
# Sequence of Cellular tumor antigen p53 (Homo sapiens) (P04637 whole entry, looked up): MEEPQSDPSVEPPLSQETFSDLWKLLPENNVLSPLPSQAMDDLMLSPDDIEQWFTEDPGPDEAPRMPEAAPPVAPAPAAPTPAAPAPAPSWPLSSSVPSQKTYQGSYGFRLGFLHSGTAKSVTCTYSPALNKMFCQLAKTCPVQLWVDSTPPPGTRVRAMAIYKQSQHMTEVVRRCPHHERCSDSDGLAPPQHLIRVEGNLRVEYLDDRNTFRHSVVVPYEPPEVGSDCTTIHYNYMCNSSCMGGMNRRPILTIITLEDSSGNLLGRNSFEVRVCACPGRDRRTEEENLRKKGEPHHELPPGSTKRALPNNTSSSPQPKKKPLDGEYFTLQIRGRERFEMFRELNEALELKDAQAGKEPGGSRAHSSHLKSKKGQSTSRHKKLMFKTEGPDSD
compound,measurement,setting,value
c1nc(-c2ccc3c(c2)OCCO3)c2sccc2n1,"nuclei count, normalised",[1]; [3],74.2%
same,"nuclei count, normalised",[1]; [4],38.4%
same,"p53-positive nuclei, normalised",[2]; concentration not given here,68.7% (active)
same,"p53-positive nuclei, normalised",[2]; [5],3%
NC(=O)c1ccc(-c2nc(-c3ccc4c(c3)OCCO4)c(-c3ccccn3)[nH]2)cc1,"nuclei count, normalised",[1]; [6],108%
same,"nuclei count, normalised",[1]; [7],108%
same,"nuclei count, normalised",[1]; [8],103%
same,"nuclei count, normalised",[1]; [9],105%
same,"nuclei count, normalised",[1]; [3],114%
same,"nuclei count, normalised",[1]; [10],111%
same,"nuclei count, normalised",[1]; [11],111%
same,"nuclei count, normalised",[1]; [12],103%
same,"nuclei count, normalised",[1]; [13],99.9%
same,"nuclei count, normalised",[1]; [4],116%
same,"p53-positive nuclei, normalised",[2]; [14],0.102% (inactive)
same,"p53-positive nuclei, normalised",[2]; [15],0.159% (inactive)
same,"p53-positive nuclei, normalised",[2]; [16],-0.0937% (inactive)
same,"p53-positive nuclei, normalised",[2]; [17],0.066% (inactive)
same,"p53-positive nuclei, normalised",[2]; concentration not given here,-0.0133% (inactive)
same,"p53-positive nuclei, normalised",[2]; [18],-0.0114%
same,"p53-positive nuclei, normalised",[2]; [19],0.0817%
same,"p53-positive nuclei, normalised",[2]; [20],-0.00675%
same,"p53-positive nuclei, normalised",[2]; [21],0.138%
same,"p53-positive nuclei, normalised",[2]; [5],-0.0284%
COc1nccnc1-c1ccc2c(c1)OCO2,"nuclei count, normalised",[1]; [3],115%
same,"nuclei count, normalised",[1]; [4],114%
same,"p53-positive nuclei, normalised",[2]; concentration not given here,-0.145% (inactive)
same,"p53-positive nuclei, normalised",[2]; [5],-0.0884%
CC=C1NC(=O)C2CSSCCC=CC(CC(=O)NC(C(C)C)C(=O)N2)OC(=O)C(C(C)C)NC1=O (centres undefined),"nuclei count, normalised","[1]; measured here: cell number at 24 h, Library stock concentration: 3.33 mM",45.3%
same,"nuclei count, normalised","[1]; measured here: cell number at 48 h, Library stock concentration: 3.33 mM",13.5%
same,"p53-positive nuclei, normalised",[2]; Library stock concentration: 3.33 mM,138% (active)
same,"p53-positive nuclei, normalised","[2]; measured here: p53 positive nuclei at 24 h, Library stock concentration: 3.33 mM",79.1%
OC1CCC(Nc2ncc3nc(Nc4c(F)cc(F)cc4F)n(C4CCOC4)c3n2)CC1 (centres undefined),"nuclei count, normalised",[1]; [6],108%
same,"nuclei count, normalised",[1]; [7],111%
same,"nuclei count, normalised",[1]; [8],106%
same,"nuclei count, normalised",[1]; [9],114%
same,"nuclei count, normalised",[1]; [10],111%
same,"nuclei count, normalised",[1]; [11],111%
same,"nuclei count, normalised",[1]; [12],112%
same,"nuclei count, normalised",[1]; [13],113%
same,"p53-positive nuclei, normalised",[2]; [14],0.0644% (inactive)
same,"p53-positive nuclei, normalised",[2]; [15],-0.0934% (inactive)
same,"p53-positive nuclei, normalised",[2]; [16],-0.0819% (inactive)
same,"p53-positive nuclei, normalised",[2]; [17],-0.265% (inactive)
same,"p53-positive nuclei, normalised",[2]; [18],0.0898%
same,"p53-positive nuclei, normalised",[2]; [19],-0.0608%
same,"p53-positive nuclei, normalised",[2]; [20],-0.051%
same,"p53-positive nuclei, normalised",[2]; [21],-0.0545%
O=C1SC(=Cc2ccc(OCc3cccc(B(O)O)c3)cc2)C(=O)N1Cc1ccc(F)cc1,"nuclei count, normalised",[1]; [6],110%
same,"nuclei count, normalised",[1]; [7],108%
same,"nuclei count, normalised",[1]; [8],110%
same,"nuclei count, normalised",[1]; [9],110%
same,"nuclei count, normalised",[1]; [10],102%
same,"nuclei count, normalised",[1]; [11],102%
same,"nuclei count, normalised",[1]; [12],109%
same,"nuclei count, normalised",[1]; [13],113%
same,"p53-positive nuclei, normalised",[2]; [14],0.073% (inactive)
same,"p53-positive nuclei, normalised",[2]; [15],0.243% (inactive)
same,"p53-positive nuclei, normalised",[2]; [16],0.131% (inactive)
same,"p53-positive nuclei, normalised",[2]; [17],-0.221% (inactive)
same,"p53-positive nuclei, normalised",[2]; [18],0.0618%
same,"p53-positive nuclei, normalised",[2]; [19],0.065%
same,"p53-positive nuclei, normalised",[2]; [20],0.123%
same,"p53-positive nuclei, normalised",[2]; [21],-0.0586%
CCN(CC)c1ccc(C=NNC(=O)c2ccc(O)cc2)cc1,"nuclei count, normalised","[1]; measured here: cell number at 24 h, Library stock concentration: 46 uM",111%
same,"nuclei count, normalised","[1]; measured here: cell number at 24 h, Library stock concentration: 278 uM",117%
same,"nuclei count, normalised","[1]; measured here: cell number at 24 h, Library stock concentration: 1.67 mM",121%
same,"nuclei count, normalised",[1]; [9],79.3%
same,"nuclei count, normalised","[1]; measured here: cell number at 48 h, Library stock concentration: 46 uM",116%
same,"nuclei count, normalised","[1]; measured here: cell number at 48 h, Library stock concentration: 278 uM",118%
same,"nuclei count, normalised","[1]; measured here: cell number at 48 h, Library stock concentration: 1.67 mM",118%
same,"nuclei count, normalised",[1]; [13],83.6%
same,"p53-positive nuclei, normalised",[2]; Library stock concentration: 46 uM,-0.325% (inactive)
same,"p53-positive nuclei, normalised",[2]; Library stock concentration: 278 uM,-0.186% (inactive)
same,"p53-positive nuclei, normalised",[2]; Library stock concentration: 1.67 mM,-0.0464% (inactive)
same,"p53-positive nuclei, normalised",[2]; [17],1.02% (inactive)
same,"p53-positive nuclei, normalised","[2]; measured here: p53 positive nuclei at 24 h, Library stock concentration: 46 uM",-0.151%
same,"p53-positive nuclei, normalised","[2]; measured here: p53 positive nuclei at 24 h, Library stock concentration: 278 uM",-0.0898%
same,"p53-positive nuclei, normalised","[2]; measured here: p53 positive nuclei at 24 h, Library stock concentration: 1.67 mM",0.0252%
same,"p53-positive nuclei, normalised",[2]; [21],0.906%
Nc1ccc(C(=O)O)c(O)c1 (tested in a mixture with another compound),"nuclei count, normalised",[1]; [3],95.8%
same,"nuclei count, normalised",[1]; [4],101%
same,"p53-positive nuclei, normalised",[2]; concentration not given here,0.284% (inactive)
same,"p53-positive nuclei, normalised",[2]; [5],0.00463%
CCC(C)C(NC(=O)C(C(C)CC)N(C)C(C)=O)C(=O)NC(C(=O)NC(CC(C)C)C(=O)[C@@]1(C)CO1)C(C)O (some centres undefined),"nuclei count, normalised",[1]; [6],52.8%
same,"nuclei count, normalised",[1]; [7],48.9%
same,"nuclei count, normalised",[1]; [8],47.9%
same,"nuclei count, normalised",[1]; [9],45.3%
same,"nuclei count, normalised",[1]; [10],41.4%
same,"nuclei count, normalised",[1]; [11],39.9%
same,"nuclei count, normalised",[1]; [12],38.3%
same,"nuclei count, normalised",[1]; [13],35.1%
same,"p53-positive nuclei, normalised",[2]; [14],104% (active)
same,"p53-positive nuclei, normalised",[2]; [15],100% (active)
same,"p53-positive nuclei, normalised",[2]; [16],107% (active)
same,"p53-positive nuclei, normalised",[2]; [17],106% (active)
same,"p53-positive nuclei, normalised",[2]; [18],124%
same,"p53-positive nuclei, normalised",[2]; [19],125%
same,"p53-positive nuclei, normalised",[2]; [20],127%
same,"p53-positive nuclei, normalised",[2]; [21],125%
CC(=O)N[C@@H](CC(C)C)C(=O)N1CCC(n2cc(C(C)(C)N)nn2)CC1,"nuclei count, normalised",[1]; [3],104%
same,"nuclei count, normalised",[1]; [4],109%
same,"p53-positive nuclei, normalised",[2]; concentration not given here,-0.0832% (inactive)
same,"p53-positive nuclei, normalised",[2]; [5],0.155%

# From PubChem BioAssay AID1508601 (ICCB-Longwood Screening Facility, Harvard Medical School, 2020)
